Activity calls are given as the source filed them. Rule for the calls: active = hit-call score of the fitted dose curve at least 0.9, where 1 is the maximum; inactive = score below 0.9.
Experiments:
[1] = ATG_GRE_CIS: Attagene CIS-FACTORIAL HepG2 Assay for human Glucocorticoid Response Elements (GRE) (AID 2282947); conditions: HepG2 GRE cis-reporter, Attagene multiplex mRNA; actives raise or lower the signal
Summary of the method: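 HepG2, transient cis-reporter transfection, 24 h. Reporter mRNA: RT-PCR then CE, fluorescence. Fit both directions vs DMSO.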

[2] = ATG_ISRE_CIS: Attagene CIS-FACTORIAL HepG2 Assay for human Interferon Regulatory Factor 1 (IRF1) binding to an Interferon-Stimulated Response Element (ISRE) (AID 2282948); conditions: HepG2 ISRE cis-reporter (Attagene), mRNA transcription readout; actives raise or lower the signal
Summary of the method: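 Read-out: fluorescent RT-PCR products resolved by capillary electrophoresis, reporting endogenous transcription factor activity via ISRE-driven reporter mRNA in transfected HepG2 cells dosed for 24 h; gain or loss fitted relative to DMSO.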

[3] = ATG_M_32_CIS: Attagene CIS-FACTORIAL HepG2 Assay for M32 Transcription Factor (Internal Marker) (AID 2282949); conditions: HepG2 Attagene cis-factorial M32 reporter, mRNA; actives raise or lower the signal;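 note: background control marker of the multiplexed CIS panel rather than a real target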
Summary of the method: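 Transient MRTU transfection of HepG2; 24 h compound treatment; TriZol RNA, oligo(dT) RT, reporter PCR, 6-FAM primer extension, HpaI cut, CE. Gain/loss of signal vs DMSO.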

[4] = ATG_M_06_CIS: Attagene CIS-FACTORIAL HepG2 Assay for M06 Transcription Factor (Internal Marker) (AID 2282950); conditions: HepG2 Attagene CIS-FACTORIAL M06 internal marker reporter; actives raise or lower the signal
Summary of the method: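 Terse: HepG2, transient MRTU transfection (FuGene 6), 24 h dosing; total RNA, oligo(dT) RT, PCR, FAM label, HpaI cut, capillary electrophoresis; bidirectional fit vs DMSO baseline; background-control endpoint.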

[5] = biological target: Hypoxia-inducible factor 1-alpha (Homo sapiens) (UniProt Q16665); test: ATG_HIF1a_CIS: Attagene CIS-FACTORIAL HepG2 Assay for human Hypoxia Inducible Factor 1 (HIF1A) (AID 2282951); conditions: HepG2 Attagene cis-factorial HIF1a reporter transcription; actives raise or lower the signal
Sequence of Hypoxia-inducible factor 1-alpha (Homo sapiens) (Q16665 whole entry, looked up): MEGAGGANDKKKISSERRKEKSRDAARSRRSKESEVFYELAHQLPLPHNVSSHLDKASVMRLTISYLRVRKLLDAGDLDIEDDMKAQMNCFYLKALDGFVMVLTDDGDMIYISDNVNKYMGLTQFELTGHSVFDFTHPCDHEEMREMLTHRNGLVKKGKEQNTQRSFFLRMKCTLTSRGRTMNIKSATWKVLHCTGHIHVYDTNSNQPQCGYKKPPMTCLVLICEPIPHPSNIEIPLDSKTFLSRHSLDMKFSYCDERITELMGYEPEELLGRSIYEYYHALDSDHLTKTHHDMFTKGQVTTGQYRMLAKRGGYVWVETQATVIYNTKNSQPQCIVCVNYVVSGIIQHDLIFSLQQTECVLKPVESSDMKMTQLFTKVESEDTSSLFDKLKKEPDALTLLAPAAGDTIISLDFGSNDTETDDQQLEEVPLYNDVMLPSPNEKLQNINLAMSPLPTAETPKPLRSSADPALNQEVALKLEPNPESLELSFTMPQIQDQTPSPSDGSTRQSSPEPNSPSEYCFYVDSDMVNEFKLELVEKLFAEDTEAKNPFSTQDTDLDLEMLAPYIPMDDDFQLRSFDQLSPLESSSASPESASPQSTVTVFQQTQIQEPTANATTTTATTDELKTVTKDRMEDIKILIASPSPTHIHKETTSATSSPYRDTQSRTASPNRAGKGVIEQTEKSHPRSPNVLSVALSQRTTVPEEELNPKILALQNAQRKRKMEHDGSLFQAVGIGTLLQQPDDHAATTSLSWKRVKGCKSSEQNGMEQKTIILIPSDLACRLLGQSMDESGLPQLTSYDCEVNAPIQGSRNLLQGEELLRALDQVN
Summary of the method: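 After 24 h chemical exposure of reporter-transfected HepG2 cells, reporter cDNA was PCR-amplified, labelled by 6-FAM primer extension (2 min 95 C, 20 s 68 C, 10 min 72 C), HpaI-cut (2 h, 37 C) and analysed by CE.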

[6] = biological target: Hepatocyte nuclear factor 6 (Homo sapiens) (UniProt Q9UBC0); test: ATG_HNF6_CIS: Attagene CIS-FACTORIAL HepG2 Assay for human Hepatocyte Nuclear Factor 6 (HNF6) (AID 2282952); conditions: HepG2 Attagene cis-factorial HNF6 reporter transcription; actives raise or lower the signal
Sequence of Hepatocyte nuclear factor 6 (Homo sapiens) (Q9UBC0 whole entry, looked up, the tested form may be a part): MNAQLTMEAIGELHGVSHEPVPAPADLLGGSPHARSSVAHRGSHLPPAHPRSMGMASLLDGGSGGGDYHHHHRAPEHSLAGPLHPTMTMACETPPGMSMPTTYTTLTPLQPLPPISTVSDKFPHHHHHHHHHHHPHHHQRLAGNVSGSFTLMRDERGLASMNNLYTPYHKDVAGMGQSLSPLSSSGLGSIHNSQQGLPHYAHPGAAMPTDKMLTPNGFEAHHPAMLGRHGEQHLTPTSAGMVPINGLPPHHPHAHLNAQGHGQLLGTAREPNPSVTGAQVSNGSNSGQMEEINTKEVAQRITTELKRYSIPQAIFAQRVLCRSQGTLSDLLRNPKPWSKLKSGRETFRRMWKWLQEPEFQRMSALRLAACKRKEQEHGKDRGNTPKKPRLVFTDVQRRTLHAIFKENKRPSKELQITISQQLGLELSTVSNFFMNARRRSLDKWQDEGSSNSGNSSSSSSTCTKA
Summary of the method: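 Twenty-four-hour chemical treatment of reporter-transfected HepG2 cells precedes RNA isolation, DNase-treated reverse transcription and PCR of reporter sequences. Labelled fragments are sized by capillary electrophoresis and fitted bidirectionally versus DMSO.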

[7] = biological target: Heat shock factor protein 1 (Homo sapiens) (UniProt Q00613); test: ATG_HSE_CIS: Attagene CIS-FACTORIAL HepG2 Assay for human Heat Shock Transcription Factor 1 (HSE) (AID 2282953); conditions: HepG2 HSE cis-reporter, Attagene RNA transcription; actives raise or lower the signal
Sequence of Heat shock factor protein 1 (Homo sapiens) (Q00613 whole entry, looked up, the tested form may be a part): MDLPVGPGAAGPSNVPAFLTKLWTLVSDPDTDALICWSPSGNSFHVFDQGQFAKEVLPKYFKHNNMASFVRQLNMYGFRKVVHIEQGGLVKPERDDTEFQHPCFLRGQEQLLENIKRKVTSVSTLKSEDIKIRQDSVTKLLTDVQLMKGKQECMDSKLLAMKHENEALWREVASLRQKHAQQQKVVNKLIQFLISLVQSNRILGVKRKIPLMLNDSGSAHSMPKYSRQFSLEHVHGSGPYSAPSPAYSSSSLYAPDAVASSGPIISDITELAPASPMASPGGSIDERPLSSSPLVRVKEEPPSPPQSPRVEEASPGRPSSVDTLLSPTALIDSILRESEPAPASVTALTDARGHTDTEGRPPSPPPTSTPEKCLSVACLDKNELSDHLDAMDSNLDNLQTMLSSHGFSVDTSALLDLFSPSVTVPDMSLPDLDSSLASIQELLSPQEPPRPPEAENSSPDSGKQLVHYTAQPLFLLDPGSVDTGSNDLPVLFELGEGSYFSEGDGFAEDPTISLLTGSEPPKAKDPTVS
Summary of the method: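 Read-out: fluorescence of reporter-specific RT-PCR fragments separated by capillary electrophoresis. HepG2 carrying transfected cis-element reporter units; 24 h dosing; activity fitted in both directions relative to DMSO baseline.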

[8] = ATG_MRE_CIS: Attagene CIS-FACTORIAL HepG2 Assay for human Metal Responsive Element (MRE) (AID 2282954); conditions: HepG2 MRE cis-reporter transcription, Attagene multiplex; actives raise or lower the signal
Summary of the method: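 Readout: capillary electrophoresis of 6-FAM-labelled, HpaI-digested RT-PCR reporter products. System: HepG2 cells carrying transient multiplexed cis reporters, dosed 24 h. Analysis: bidirectional fit, DMSO baseline.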

[9] = ATG_PBREM_CIS: Attagene CIS-FACTORIAL HepG2 Assay for human Phenobarbital-responsive Enhancer Module (PBREM) (AID 2282955); conditions: HepG2 PBREM cis-reporter, Attagene multiplexed transcription; actives raise or lower the signal
Summary of the method: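 Measures endogenous factor action on a phenobarbital-responsive enhancer module. HepG2 transiently carrying cis reporters, 24 h treatment, mRNA read-out by RT-PCR plus capillary electrophoresis.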

[10] = biological target: Paired box protein Pax-6 (Homo sapiens) (UniProt P26367); test: ATG_Pax6_CIS: Attagene CIS-FACTORIAL HepG2 Assay for human Paired Box 6 (PAX6) (AID 2282956); conditions: HepG2 CIS-FACTORIAL PAX6 reporter transcription, RNA readout; actives raise or lower the signal
Sequence of Paired box protein Pax-6 (Homo sapiens) (P26367 whole entry, looked up): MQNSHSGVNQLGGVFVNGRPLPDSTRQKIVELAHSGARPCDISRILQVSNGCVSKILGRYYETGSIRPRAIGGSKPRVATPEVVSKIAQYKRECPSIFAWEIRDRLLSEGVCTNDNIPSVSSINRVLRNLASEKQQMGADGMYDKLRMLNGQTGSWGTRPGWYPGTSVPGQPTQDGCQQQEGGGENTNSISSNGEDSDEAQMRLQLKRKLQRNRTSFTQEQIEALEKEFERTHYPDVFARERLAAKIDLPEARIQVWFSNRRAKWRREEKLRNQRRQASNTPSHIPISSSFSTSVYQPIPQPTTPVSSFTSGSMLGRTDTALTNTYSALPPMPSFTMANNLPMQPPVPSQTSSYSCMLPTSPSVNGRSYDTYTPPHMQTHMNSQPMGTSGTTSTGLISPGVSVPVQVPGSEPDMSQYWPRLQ
Summary of the method: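 Readout: reporter transcript fluorescence after RT-PCR and capillary electrophoresis. Cells: HepG2, transiently transfected with cis-regulated MRTUs. Exposure 24 h. Gain or loss of signal fitted bidirectionally relative to DMSO.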

[11] = ATG_PXRE_CIS: Attagene CIS-FACTORIAL HepG2 Assay for human Pregnane X Receptor Element (PXRE) (AID 2282957); conditions: HepG2 Attagene CIS-FACTORIAL PXRE reporter, mRNA; actives raise or lower the signal
Summary of the method: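 Bidirectional activity, baselined to DMSO, derived from reporter mRNA fluorescence (RT-PCR plus capillary electrophoresis) in HepG2 cells bearing cis-promoter reporter units, 24 h exposure.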

[12] = ATG_PPRE_CIS: Attagene CIS-FACTORIAL HepG2 Assay for human Peroxisome Proliferator-activated Response Element (PPRE) (AID 2282958); conditions: HepG2 PPRE cis-element reporter, Attagene transcription factor profiling; actives raise or lower the signal
Summary of the method: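 PPRE activity in HepG2: transient cis-reporter transfection, 24 h compound incubation, reporter mRNA by RT-PCR and CE fluorescence; gain/loss fitted against DMSO.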

[13] = ATG_RORE_CIS: Attagene CIS-FACTORIAL HepG2 Assay for human RAR-related Orphan Receptor Element (RORE) (AID 2282959); conditions: HepG2 Attagene cis-factorial RORE reporter, mRNA; actives raise or lower the signal
Summary of the method: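 A 24-hour exposure of transfected HepG2 hepatoma cells precedes RNA isolation and reporter RT-PCR. Labeled products are digested with HpaI and resolved by capillary electrophoresis, with gain or loss of signal scored relative to DMSO.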

[14] = ATG_Sox_CIS: Attagene CIS-FACTORIAL HepG2 Assay for human SRY-box transcription factor (SOX) (AID 2282960); conditions: HepG2 Attagene cis-factorial SOX reporter, mRNA; actives raise or lower the signal
Summary of the method: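 HepG2, cis reporter units, 24 h exposure. Reporter mRNA: RT-PCR → FAM labelling → HpaI → CE fluorescence. Bidirectional fit vs DMSO.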

[15] = biological target: Transcription factor Sp1 (Homo sapiens) (UniProt P08047); test: ATG_Sp1_CIS: Attagene CIS-FACTORIAL HepG2 Assay for human Specificity Protein 1 (Sp1) (AID 2282961); conditions: HepG2 Sp1 cis-reporter transcription, actives raise or lower the signal
Sequence of Transcription factor Sp1 (Homo sapiens) (P08047 whole entry, looked up, the tested form may be a part): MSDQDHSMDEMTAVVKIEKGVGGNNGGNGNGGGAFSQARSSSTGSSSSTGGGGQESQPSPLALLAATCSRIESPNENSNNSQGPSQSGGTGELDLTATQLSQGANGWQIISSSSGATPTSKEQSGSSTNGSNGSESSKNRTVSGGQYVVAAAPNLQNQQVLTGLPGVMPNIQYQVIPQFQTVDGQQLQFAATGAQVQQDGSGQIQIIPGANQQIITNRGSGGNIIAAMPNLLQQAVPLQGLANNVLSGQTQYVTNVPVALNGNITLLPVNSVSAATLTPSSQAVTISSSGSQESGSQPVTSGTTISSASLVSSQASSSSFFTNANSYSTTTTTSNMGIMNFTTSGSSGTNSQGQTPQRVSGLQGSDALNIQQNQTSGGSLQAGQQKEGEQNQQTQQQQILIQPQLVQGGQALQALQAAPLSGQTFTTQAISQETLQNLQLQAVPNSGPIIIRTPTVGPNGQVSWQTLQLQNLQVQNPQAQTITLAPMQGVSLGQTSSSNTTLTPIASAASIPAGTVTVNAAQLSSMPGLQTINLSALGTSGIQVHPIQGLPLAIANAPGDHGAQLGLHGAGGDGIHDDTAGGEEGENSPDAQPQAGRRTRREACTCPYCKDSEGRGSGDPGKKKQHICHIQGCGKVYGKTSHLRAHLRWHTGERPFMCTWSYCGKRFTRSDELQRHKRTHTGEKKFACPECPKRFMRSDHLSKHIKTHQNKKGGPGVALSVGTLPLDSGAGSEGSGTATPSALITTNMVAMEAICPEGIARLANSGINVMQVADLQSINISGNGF
Summary of the method: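 Liver-derived HepG2 cells, cis-element reporter library, 24 h treatment; RNA isolated, cDNA amplified with reporter-specific primers, FAM-labeled fragments sized on capillary analyzer. DMSO baseline, bidirectional curve fit.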

[16] = biological target: Signal transducer and activator of transcription 3 (Homo sapiens) (UniProt P40763); test: ATG_STAT3_CIS: Attagene CIS-FACTORIAL HepG2 Assay for human Signal Transducer and Activator of Transcription 3 (STAT3) (AID 2282963); conditions: HepG2, Attagene cis-factorial STAT3 reporter transcription; actives raise or lower the signal
Sequence of Signal transducer and activator of transcription 3 (Homo sapiens) (P40763 whole entry, looked up): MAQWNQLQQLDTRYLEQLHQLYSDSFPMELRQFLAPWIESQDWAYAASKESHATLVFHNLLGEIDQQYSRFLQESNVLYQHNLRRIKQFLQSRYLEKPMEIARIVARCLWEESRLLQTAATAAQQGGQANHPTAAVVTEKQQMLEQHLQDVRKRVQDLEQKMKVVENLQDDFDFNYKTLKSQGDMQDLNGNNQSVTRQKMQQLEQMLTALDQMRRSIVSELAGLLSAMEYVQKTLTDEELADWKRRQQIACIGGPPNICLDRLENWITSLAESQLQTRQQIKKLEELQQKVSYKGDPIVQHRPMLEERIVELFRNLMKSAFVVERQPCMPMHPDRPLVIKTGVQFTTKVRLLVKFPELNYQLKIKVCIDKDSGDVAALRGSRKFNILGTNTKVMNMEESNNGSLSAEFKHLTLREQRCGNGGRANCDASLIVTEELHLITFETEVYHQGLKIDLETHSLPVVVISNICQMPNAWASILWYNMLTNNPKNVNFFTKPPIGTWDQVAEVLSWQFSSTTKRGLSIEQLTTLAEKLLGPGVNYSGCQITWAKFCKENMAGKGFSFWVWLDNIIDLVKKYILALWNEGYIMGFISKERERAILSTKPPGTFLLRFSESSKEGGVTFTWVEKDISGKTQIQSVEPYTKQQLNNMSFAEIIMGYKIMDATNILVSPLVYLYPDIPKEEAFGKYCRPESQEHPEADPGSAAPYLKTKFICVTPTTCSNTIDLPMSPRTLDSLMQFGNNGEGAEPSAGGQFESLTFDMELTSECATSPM
Summary of the method: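 Uses human liver HepG2 transiently carrying cis-regulated reporter transcription units. Following 24 h dosing, reporter mRNA induction was detected by RT-PCR and capillary electrophoresis, analysed bidirectionally versus DMSO.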

[17] = ATG_TA_CIS: Attagene CIS-FACTORIAL HepG2 Assay for human TA Basal Promoter (AID 2282964); conditions: HepG2 Attagene CIS-factorial TA basal promoter reporter; actives raise or lower the signal
Summary of the method: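 Transfected HepG2, 24 h compound exposure; RNA → RT-PCR → FAM primer extension → HpaI cut → CE fluorescence. Gain/loss-of-signal fitted against DMSO negative control. Background-control readout.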

[18] = ATG_TCF_b_cat_CIS: Attagene CIS-FACTORIAL HepG2 Assay for human T-Cell-Factor with beta-catenin (TCF/b-cat) (AID 2282965); conditions: HepG2 TCF/beta-catenin cis-reporter transcription, actives raise or lower the signal
Summary of the method: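 In this cis-format system, transfected HepG2 cells report endogenous transcription factor activity. Readout after 24 h exposure is reporter transcript abundance from RT-PCR and capillary electrophoresis, analysed for gain or loss of signal versus DMSO.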

[19] = ATG_SREBP_CIS: Attagene CIS-FACTORIAL HepG2 Assay for human Sterol Regulatory Element Binding (SREBP) (AID 2282962); conditions: HepG2 Attagene cis-factorial SREBP reporter, mRNA; actives raise or lower the signal
Summary of the method: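 Readout: fluorescent reporter-transcript peaks resolved by capillary electrophoresis after RT-PCR. Cells were human HepG2 carrying transfected cis-promoter reporter constructs, dosed for 24 h. Gain or loss of signal was fitted against DMSO controls.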

Measured: AC50

C=Cc1ccc(C)cc1
active: [11] 36.9 µM
not listed: [19]
inactive: all other assays above

O=C(O)CNc1ccccc1
active: [3] 165 µM | [11] 19.2 µM
not listed: [12] | [18]
inactive: all other assays above

CCCCCCCCCCCC(=O)OC[C@@H](O)[C@H]1OC[C@H](O)[C@H]1O
not listed: [12]
inactive: all other assays above

Nc1ccc2cc(S(=O)(=O)O)cc(O)c2c1N=Nc1ccccc1C(F)(F)F
active: [11] 38.5 µM
not listed: [13] | [16] | [19]
inactive: all other assays above

C=CCCC(=O)/C=C/C1C(C)=CCCC1(C)C (stereo not drawn)
active: [7] 152 µM | [8] 150 µM | [11] 1.18 µM | [19] 100 µM
not listed: [13]
inactive: all other assays above

CC1(C)COCN1
inactive: all assays above

COc1ccc(N)c([N+](=O)[O-])c1
inactive: all assays above

c1ccc(CN(Cc2ccccc2)Cc2ccccc2)cc1
active: [11] 2.51 µM | [15] 165 µM
not listed: [12]
inactive: all other assays above
